# Assay results from PubChem BioAssay AID1159580 (chemical genetic matrix, 2015).
# Out of some 5,500 compounds screened, about 2,000 (36%) were called active. About 18% were inconclusive and are not listed. The list shows a part of the results. Values without a mark were called inactive. Rule as the data show it: active = normalized growth mostly below about 0.91 (no sharp cut-off); inconclusive = no clear call, values can overlap the other calls; inactive = mostly above about 0.92.
# Assay: chemical genetic growth profiling, strain panel (AID 1159580);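 also: tested at 20 µM; growth read once vehicle control cultures reached saturation at 30 °C; 1 = growth at the plate median or of vehicle wells; lower values mean less growth of the strain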
# Settings: S. cerevisiae deletion strains, growth OD
# [1] = locus YHR030C, strain SLT2, stronger effect = lower value
compound,measurement,setting,value
N#CC(C(=O)Nc1cccc(C(F)(F)F)c1)C(=S)Nc1ccccc1Cl (stereo not drawn),normalized growth,"locus YAR019C, strain CDC15, stronger effect = lower value",0.992
same,normalized growth,"locus YDL017W, strain CDC7, stronger effect = lower value",0.985
same,normalized growth,"locus YDL028C, strain MPS1, stronger effect = lower value",1
same,normalized growth,"locus YDL108W, strain KIN28, stronger effect = lower value",0.99
same,normalized growth,"locus YDL132W, strain cdc53, stronger effect = lower value",0.976
same,normalized growth,"locus YDL214C, strain PRR2, stronger effect = lower value",0.296 (active)
same,normalized growth,"locus YDR052C, strain DBF4, stronger effect = lower value",1
same,normalized growth,"locus YDR054C, strain cdc34, stronger effect = lower value",0.98
same,normalized growth,"locus YDR477W, strain SNF1, stronger effect = lower value",0.105 (active)
same,normalized growth,"locus YER123W, strain YCK3, stronger effect = lower value",0.969
same,normalized growth,"locus YER133W, strain GLC7, stronger effect = lower value",0.143 (active)
same,normalized growth,"locus YFL009W, strain cdc4, stronger effect = lower value",0.989
same,normalized growth,"locus YFL029C, strain CAK1, stronger effect = lower value",1
same,normalized growth,"locus YFR003C, strain YPI1, stronger effect = lower value",0.997
same,normalized growth,"locus YFR019W, strain FAB1, stronger effect = lower value",0.957
same,normalized growth,"locus YFR028C, strain CDC14, stronger effect = lower value",0.977
same,normalized growth,"locus YGR040W, strain KSS1, stronger effect = lower value",0.147 (active)
same,normalized growth,"locus YGR052W, strain FMP48, stronger effect = lower value",0.396 (active)
same,normalized growth,"locus YGR092W, strain DBF2, stronger effect = lower value",0.98
same,normalized growth,[1],0.957
same,normalized growth,"locus YHR079C, strain IRE1, stronger effect = lower value",0.978
same,normalized growth,"locus YHR205W, strain SCH9, stronger effect = lower value",0.975
same,normalized growth,"locus YIL147C, strain SLN1, stronger effect = lower value",0.996
same,normalized growth,"locus YJL095W, strain BCK1, stronger effect = lower value",0.914
same,normalized growth,"locus YJR016C, strain ILV3, stronger effect = lower value",0.978
same,normalized growth,"locus YJR066W, strain TOR1, stronger effect = lower value",0.78
same,normalized growth,"locus YKL048C, strain ELM1, stronger effect = lower value",0.986
same,normalized growth,"locus YKL101W, strain HSL1, stronger effect = lower value",0.994
same,normalized growth,"locus YKL193C, strain SDS22, stronger effect = lower value",0.998
same,normalized growth,"locus YLR113W, strain HOG1, stronger effect = lower value",0.449 (active)
same,normalized growth,"locus YLR133W, strain CKI1, stronger effect = lower value",0.984
same,normalized growth,"locus YLR403W, strain SFP1, stronger effect = lower value",0.979
same,normalized growth,"locus YML070W, strain DAK1, stronger effect = lower value",0.966
same,normalized growth,"locus YMR001C, strain CDC5, stronger effect = lower value",0.995
same,normalized growth,"locus YMR205C, strain PFK2 (second series), stronger effect = lower value",0.991
same,normalized growth,"locus YMR277W, strain FCP1, stronger effect = lower value",0.98
same,normalized growth,"locus YNL006W, strain LST8, stronger effect = lower value",0.991
same,normalized growth,"locus YNL020C, strain ARK1, stronger effect = lower value",0.981
same,normalized growth,"locus YNL183C, strain NPR1, stronger effect = lower value",0.191 (active)
same,normalized growth,"locus YNL207W, strain RIO2, stronger effect = lower value",0.996
same,normalized growth,"locus YNL307C, strain MCK1 (second series), stronger effect = lower value",0.983
same,normalized growth,"locus YOL078W, strain AVO1, stronger effect = lower value",0.992
same,normalized growth,"locus YOL136C, strain PFK27, stronger effect = lower value",0.959
same,normalized growth,"locus YOR061W, strain CKA2, stronger effect = lower value",0.97
same,normalized growth,"locus YOR231W, strain MKK1, stronger effect = lower value",1.01
same,normalized growth,"locus YOR329C, strain SCD5, stronger effect = lower value",0.997
same,normalized growth,"locus YPL153C, strain RAD53, stronger effect = lower value",0.963
same,normalized growth,"locus YPL204W, strain HRR25, stronger effect = lower value",0.963
same,normalized growth,"locus YPL209C, strain IPL1, stronger effect = lower value",1
same,normalized growth,"locus YPL256C, strain CLN2, stronger effect = lower value",0.501 (active)
same,normalized growth,"locus YPR025C, strain CCL1, stronger effect = lower value",0.993
same,normalized growth,"locus YPR111W, strain DBF20, stronger effect = lower value",0.784 (active)
same,normalized growth,"strain NNK1, stronger effect = lower value",1.02
same,normalized growth,"strain TSCII, stronger effect = lower value",0.996
O=C1NCCN=C(c2ccccc2)c2ccccc21,normalized growth,"locus YAL013W, strain DEP1, stronger effect = lower value",0.999
same,normalized growth,"locus YBR229C, strain ROT2, stronger effect = lower value",1
same,normalized growth,"locus YCL061C, strain MRC1, stronger effect = lower value",0.99
same,normalized growth,"locus YDL101C, strain DUN1, stronger effect = lower value",0.984
same,normalized growth,"locus YDL134C, strain PPH21, stronger effect = lower value",1.01
same,normalized growth,"locus YDR150W, strain NUM1, stronger effect = lower value",0.911
same,normalized growth,"locus YEL061C, strain CIN8, stronger effect = lower value",0.995
same,normalized growth,"locus YGR078C, strain PAC10, stronger effect = lower value",0.99
same,normalized growth,[1],1.03
same,normalized growth,"locus YHR087W, strain rtc3, stronger effect = lower value",0.999
same,normalized growth,"locus YJL187C, strain SWE1, stronger effect = lower value",0.997
same,normalized growth,"locus YJR043C, strain POL32, stronger effect = lower value",0.995
same,normalized growth,"locus YJR075W, strain HOC1, stronger effect = lower value",1.01
same,normalized growth,"locus YLR039C, strain RIC1, stronger effect = lower value",0.985
same,normalized growth,"locus YLR058C, strain SHM2 (second series), stronger effect = lower value",0.998
same,normalized growth,"locus YLR085C, strain ARP6, stronger effect = lower value",1.01
same,normalized growth,"locus YLR262C, strain YPT6, stronger effect = lower value",0.968
same,normalized growth,"locus YML094W, strain GIM5, stronger effect = lower value",0.98
same,normalized growth,"locus YMR219W, strain ESC1, stronger effect = lower value",0.999
same,normalized growth,"locus YMR263W, strain SAP30, stronger effect = lower value",0.973
same,normalized growth,"locus YMR307W, strain GAS1, stronger effect = lower value",0.994
same,normalized growth,"locus YNL153C, strain GIM3, stronger effect = lower value",0.99
same,normalized growth,"locus YNL298W, strain CLA4 (second series), stronger effect = lower value",1.01
same,normalized growth,"locus YNL322C, strain KRE1, stronger effect = lower value",0.994
same,normalized growth,"locus YNR030W, strain Alg12, stronger effect = lower value",1
same,normalized growth,"locus YOL006C, strain TOP1, stronger effect = lower value",1
same,normalized growth,"locus YPL055C, strain LGE1, stronger effect = lower value",0.956
same,normalized growth,"locus YPL241C, strain CIN2, stronger effect = lower value",0.976
same,normalized growth,"locus YPR135W, strain CTF4, stronger effect = lower value",1.01
